The structures appear in SMILES notation. Calls of active or inactive are those of the source.

Assay [1] can be described thus: small molecules captured by biotinylated probe aFSTL3 – biochemical, small-molecule microarray, fluorescence 635/667, stem cell growth factor project, primary screen (AID 1064).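 Note: measures binding of the biotinylated anti-FSTL3 antibody to printed compounds.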 To be noted: higher = more signal.
Assay [2] can be described thus: binders from COS7 lysate, DM2A8 probe, primary screen, torsin A project, cell lysate, small-molecule microarray, fluorescence 635/667 (AID 1065). To be noted: higher = more signal, COS7 lysate expressing mutant human TOR1A.
The nature of assay [3]: small molecules captured by biotinylated probe aFGF2 – biochemical, small-molecule microarray, fluorescence 635/667, stem cell growth factor project, primary screen (AID 1067).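 Note: measures binding of biotinylated aFGF2 protein to printed compounds on slides; z-score merges feature fluorescence and signal-to-noise across triplicate slides.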 To be noted: higher = more signal.
Assay [4] can be described thus: small molecules captured by biotinylated probe aFGF10 – biochemical, small-molecule microarray, fluorescence 635/667, stem cell growth factor project, primary screen (AID 1071).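 Note: score merges 667 nm spot intensity and signal to noise from triplicate slides.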 To be noted: higher = more signal.
Assay [5] concerns the target Neurogenic locus notch homolog protein 2 (Homo sapiens) (UniProt Q04721). Nature of the assay: small molecules binding Notch2 protein – biochemical, small-molecule microarray, 635 nm fluorescence, stem cell growth factors, primary screen (AID 1073). To be noted: higher = more signal.
In assay [6] the target is Pro-neuregulin-1, membrane-bound isoform (Homo sapiens) (UniProt Q02297). Nature of the assay: small molecules binding neuregulin-1 protein – biochemical, small-molecule microarray, fluorescence 635/667, psychiatric disease protein project, primary screen (AID 1075).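 Note: score combines 667 nm spot fluorescence with signal to noise.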 As to conditions: NRG1 binding, 635 nm fluorescence, higher = more signal.
For assay [7], the system named is Neuregulin-1 EGF-like domain. Nature of the assay: small molecules binding NRG1 EGF domain – biochemical, small-molecule microarray, 635 nm fluorescence, primary screen (AID 1081).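 Note: binding of the protein to compounds printed on small-molecule microarray slides.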 As to conditions: higher = more signal.
The nature of assay [8]: FRG1 expression reporter modulators in myotubes – cell-based, C2C12 myotubes, firefly/Renilla luciferase, luminescence, FRG1 inhibition for FSHD, primary screen (AID 1084). As to conditions: FRG1 promoter luciferase, higher = more signal, called active from +8 up or from −8 down.
Assay [9] can be described thus: small molecules captured by biotinylated probe aFST – biochemical, small-molecule microarray, fluorescence 635/667, stem cell growth factor project, primary screen (AID 1086).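 Note: score merges 667 nm fluorescence with signal-to-noise of each printed compound spot.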 As to conditions: higher = more signal.
The nature of assay [10]: binders of probe aHhip on microarray, primary screen, stem cell growth factor project, biochemical, small-molecule microarray, fluorescence 635/667 (AID 1087).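 Note: score merges spot fluorescence at 667nm with spot signal to noise ratio.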 As to conditions: higher = more signal.
In assay [11] the test system is PRMT1 (protein arginine N-methyltransferase 1). Nature of the assay: small molecules binding arginine methyltransferase PRMT1 – biochemical, small-molecule microarray, 635 nm fluorescence, primary screen (AID 1088).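 Note: binding of Prmt1 protein to compounds spotted on small-molecule microarray slides.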 To be noted: higher = more signal.
Assay [12] is described as follows: growth effects on S. cerevisiae YJM789 – YJM789 clinical isolate, OD600, 24 h, basal, primary screen (AID 1089).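 Note: growth of clinical yeast isolate S. cerevisiae YJM 789 seeded 1000 cells per well; test concentration not given here.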 As to conditions: higher = more signal, called active from +8 up or from −8 down.
Assay [13] is described as follows: S. pombe growth modifiers, basal conditions – strain 972, OD600, 24 h, no modulator, primary screen (AID 1090).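 Note: basal condition with compound alone and no growth modifier present; test concentration not given here.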 As to conditions: S. pombe 972 growth, higher = more signal, called active from +8 up or from −8 down.
Assay [14] is described as follows: budding yeast growth modifiers under rapamycin – strain BY4716, OD600, 96 h, primary screen (AID 1091). Note: test concentration not given here. To be noted: S. cerevisiae BY4716 + rapamycin, higher = more signal, called active from +8 up or from −8 down.
In assay [15] the target is Torsin-1A-interacting protein 2 (Homo sapiens) (UniProt Q8NFQ8). Nature of the assay: small molecules binding lysate-expressed LULL1 – cell lysate, human LULL1 lysate, 635/667 nm fluorescence, primary screen (AID 1092).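 Note: probe is lysate of COS7 cells overexpressing human LULL1; score merges per-feature 667 nm fluorescence with signal-to-noise.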 As to conditions: small-molecule microarray, hLULL1 lysate binding, 635 nm fluorescence; higher = more signal.
Assay [16] is described as follows: optical density change of DRC41 E. coli – strain DRC41, OD650, 24 h, E. coli filamentation project, primary screen (AID 1093).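 Note: MC1000 strain lacking acrAB efflux and sulA so SOS filamentation is blocked; test concentration not given here.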 To be noted: E. coli DRC41 growth, higher = more signal, called active from +8 up or from −8 down.
Assay [17] can be described thus: probe aLefty2 binding to arrayed compounds – biochemical, biotinylated probe, 635/667 nm fluorescence, primary screen (AID 1094).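 Note: score merges spot fluorescence near 667 nm with spot signal-to-noise ratio.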 To be noted: small-molecule microarray, higher = more signal.
Assay [18] deals with Noggin (protein binding on small-molecule microarray). Nature of the assay: small molecules binding Noggin protein – biochemical, 635/667 nm fluorescence, primary screen (AID 1095).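 Note: score merges 667 nm feature fluorescence with signal to noise over triplicate slides.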 As to conditions: 635 nm fluorescence, higher = more signal.
Assay [19] has as its target Neurogenic locus notch homolog protein 3 (Homo sapiens) (UniProt Q9UM47). Nature of the assay: small molecules binding NOTCH3 protein – biochemical, 635/667 nm fluorescence, primary screen (AID 1096). As to conditions: small-molecule microarray, 635 nm fluorescence, higher = more signal.
A short description of assay [20]: probe aEGFR binding to arrayed compounds – biochemical, biotinylated probe, 635/667 nm fluorescence, primary screen (AID 1097).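 Note: probe is a biotinylated anti-EGFR antibody binding compounds printed on slides; score combines fluorescence near 667 nm and signal to noise of each spot.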 As to conditions: small-molecule microarray, higher = more signal.

Sequence of Torsin-1A-interacting protein 2 (Homo sapiens) (Q8NFQ8 whole entry, looked up): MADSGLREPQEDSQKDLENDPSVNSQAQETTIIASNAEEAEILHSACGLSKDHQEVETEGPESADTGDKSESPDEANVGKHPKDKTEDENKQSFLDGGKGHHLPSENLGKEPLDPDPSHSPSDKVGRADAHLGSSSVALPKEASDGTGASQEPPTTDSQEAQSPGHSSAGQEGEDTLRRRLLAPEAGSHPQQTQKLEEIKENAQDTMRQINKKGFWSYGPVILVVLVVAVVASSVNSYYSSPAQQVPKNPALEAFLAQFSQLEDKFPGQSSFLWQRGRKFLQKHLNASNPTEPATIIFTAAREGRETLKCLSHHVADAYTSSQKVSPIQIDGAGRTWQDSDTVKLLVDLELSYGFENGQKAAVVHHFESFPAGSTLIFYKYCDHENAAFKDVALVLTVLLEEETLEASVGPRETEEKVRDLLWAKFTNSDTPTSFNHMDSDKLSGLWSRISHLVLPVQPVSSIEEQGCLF
Sequence of Neurogenic locus notch homolog protein 2 (Homo sapiens) (Q04721 whole entry, looked up, canonical isoform): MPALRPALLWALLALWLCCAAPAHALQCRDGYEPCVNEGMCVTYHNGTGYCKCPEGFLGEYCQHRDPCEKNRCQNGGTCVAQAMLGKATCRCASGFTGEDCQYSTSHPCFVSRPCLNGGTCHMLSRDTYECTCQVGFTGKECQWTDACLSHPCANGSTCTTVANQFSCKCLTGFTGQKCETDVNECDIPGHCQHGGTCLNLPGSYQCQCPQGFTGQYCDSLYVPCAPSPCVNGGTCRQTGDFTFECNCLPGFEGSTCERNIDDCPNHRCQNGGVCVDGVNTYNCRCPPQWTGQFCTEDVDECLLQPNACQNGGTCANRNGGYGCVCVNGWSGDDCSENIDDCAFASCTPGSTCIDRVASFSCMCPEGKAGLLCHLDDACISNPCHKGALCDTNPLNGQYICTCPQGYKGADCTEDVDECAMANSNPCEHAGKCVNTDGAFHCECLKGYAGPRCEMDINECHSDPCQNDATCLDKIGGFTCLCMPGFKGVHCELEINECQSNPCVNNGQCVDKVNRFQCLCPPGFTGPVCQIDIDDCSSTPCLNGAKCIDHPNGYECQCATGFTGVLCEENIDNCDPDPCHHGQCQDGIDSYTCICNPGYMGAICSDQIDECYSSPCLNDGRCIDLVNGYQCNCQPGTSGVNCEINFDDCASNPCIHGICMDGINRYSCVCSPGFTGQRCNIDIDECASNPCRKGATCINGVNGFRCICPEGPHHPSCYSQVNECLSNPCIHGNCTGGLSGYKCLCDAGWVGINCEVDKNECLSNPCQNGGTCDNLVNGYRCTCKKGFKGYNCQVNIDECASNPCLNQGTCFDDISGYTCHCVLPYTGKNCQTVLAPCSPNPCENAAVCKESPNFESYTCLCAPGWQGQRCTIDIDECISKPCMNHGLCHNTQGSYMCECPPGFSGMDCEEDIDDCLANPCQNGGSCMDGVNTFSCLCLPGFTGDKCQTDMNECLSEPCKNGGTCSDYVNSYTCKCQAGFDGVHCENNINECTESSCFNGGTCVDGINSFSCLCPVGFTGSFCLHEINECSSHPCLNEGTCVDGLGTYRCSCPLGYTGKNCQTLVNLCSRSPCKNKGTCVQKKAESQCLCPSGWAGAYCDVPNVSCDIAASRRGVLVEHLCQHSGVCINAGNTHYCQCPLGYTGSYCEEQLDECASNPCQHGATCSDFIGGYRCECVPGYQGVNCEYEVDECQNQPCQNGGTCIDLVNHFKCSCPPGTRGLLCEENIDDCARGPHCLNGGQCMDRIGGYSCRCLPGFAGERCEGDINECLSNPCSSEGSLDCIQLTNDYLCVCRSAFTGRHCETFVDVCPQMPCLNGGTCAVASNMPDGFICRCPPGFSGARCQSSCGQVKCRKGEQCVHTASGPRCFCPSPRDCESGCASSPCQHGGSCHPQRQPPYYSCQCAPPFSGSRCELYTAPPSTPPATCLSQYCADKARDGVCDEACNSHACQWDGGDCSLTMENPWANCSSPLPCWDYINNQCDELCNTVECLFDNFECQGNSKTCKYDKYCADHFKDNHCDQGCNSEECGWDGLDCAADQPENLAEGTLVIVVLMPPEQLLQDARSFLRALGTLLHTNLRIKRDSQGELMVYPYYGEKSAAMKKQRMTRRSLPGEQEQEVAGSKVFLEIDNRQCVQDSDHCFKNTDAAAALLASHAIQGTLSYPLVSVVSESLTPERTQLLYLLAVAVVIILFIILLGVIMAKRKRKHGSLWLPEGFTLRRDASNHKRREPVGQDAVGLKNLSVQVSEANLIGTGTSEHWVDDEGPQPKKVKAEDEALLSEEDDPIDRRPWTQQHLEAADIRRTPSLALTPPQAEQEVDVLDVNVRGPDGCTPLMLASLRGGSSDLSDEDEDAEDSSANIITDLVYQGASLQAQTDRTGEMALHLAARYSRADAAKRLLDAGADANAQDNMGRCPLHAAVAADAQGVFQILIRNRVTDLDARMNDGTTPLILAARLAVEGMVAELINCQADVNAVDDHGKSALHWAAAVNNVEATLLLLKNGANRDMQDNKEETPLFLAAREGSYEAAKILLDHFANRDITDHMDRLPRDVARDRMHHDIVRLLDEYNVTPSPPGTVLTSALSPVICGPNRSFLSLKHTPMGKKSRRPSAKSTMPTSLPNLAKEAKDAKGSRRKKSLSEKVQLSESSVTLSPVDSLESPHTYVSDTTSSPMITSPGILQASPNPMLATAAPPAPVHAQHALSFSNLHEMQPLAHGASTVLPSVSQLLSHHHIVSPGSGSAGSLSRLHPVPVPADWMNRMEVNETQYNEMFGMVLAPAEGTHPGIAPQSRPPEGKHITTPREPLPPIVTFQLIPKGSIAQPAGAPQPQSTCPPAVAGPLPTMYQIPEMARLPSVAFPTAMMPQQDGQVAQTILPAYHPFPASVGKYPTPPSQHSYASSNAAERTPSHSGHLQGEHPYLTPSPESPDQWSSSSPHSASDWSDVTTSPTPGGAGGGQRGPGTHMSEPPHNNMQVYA
Sequence of Pro-neuregulin-1, membrane-bound isoform (Homo sapiens) (Q02297 whole entry, looked up, the tested form may be a part, canonical isoform): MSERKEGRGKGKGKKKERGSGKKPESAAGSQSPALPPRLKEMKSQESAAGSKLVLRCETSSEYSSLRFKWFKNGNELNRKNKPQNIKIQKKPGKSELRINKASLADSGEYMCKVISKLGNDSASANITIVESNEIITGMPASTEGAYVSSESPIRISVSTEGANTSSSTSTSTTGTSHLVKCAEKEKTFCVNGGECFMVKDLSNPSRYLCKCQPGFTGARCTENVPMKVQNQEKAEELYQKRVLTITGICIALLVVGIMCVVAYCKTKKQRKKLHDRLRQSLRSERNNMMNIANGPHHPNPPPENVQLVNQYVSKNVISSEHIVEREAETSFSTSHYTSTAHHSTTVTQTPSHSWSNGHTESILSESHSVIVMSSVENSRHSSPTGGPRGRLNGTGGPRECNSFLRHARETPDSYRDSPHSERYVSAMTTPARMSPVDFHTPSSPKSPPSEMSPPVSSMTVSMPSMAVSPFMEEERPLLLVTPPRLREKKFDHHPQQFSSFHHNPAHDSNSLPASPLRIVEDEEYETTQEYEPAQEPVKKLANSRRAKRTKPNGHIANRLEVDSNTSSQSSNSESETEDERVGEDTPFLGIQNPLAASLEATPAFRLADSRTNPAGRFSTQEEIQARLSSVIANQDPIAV

On to `Cc1ccc(C(C)C)n1C(=O)OC(C)(C)C`, for which the composite z-score is -0.504 in assay [1]; 0.166 in assay [2]; -0.0621 in assay [3]; 0.357 in [4]; 0.404 in assay [5]; -0.199 in [6]. Moreover, the composite z-score in assay [7] is 0.477; in assay [9], -0.3; in assay [10] it was 0.0749; in [11], 0.0565; in assay [15], 0.345; in assay [17], -0.138. Moreover, the results for the composite z-score in assay [18], in assay [19] and in assay [20] were 0.535, 0.915 and -0.0549, respectively. Moreover, the z-score is -1.08 (inactive) in assay [8]; -0.923 (inactive) in assay [12]; -0.817 (inactive) in assay [13]; -0.665 (inactive) in assay [14]; -0.315 (inactive) in assay [16].
In the case of `CC(C)CN1CCc2nc(-c3ccccc3)c3c(c2C1)CO[C@@H](C)C3`, the composite z-score was -0.277 in assay [1]; 0.306 in assay [2]; -0.0291 in assay [3]; 0.923 in assay [4]; 1.31 in [5]; 0.43 in assay [6]. The composite z-score in assay [7] was 0.846; in assay [9] it was 0.147; in [10] it was -0.16; in [11], 1.42; in [15], 1.71; in assay [17], -0.145. Besides, the composite z-score came to 1.5 in [18], 1.08 in [19] and 0.0914 in assay [20]. Further, the z-score is 0.955 (inactive) in assay [8]; -0.319 (inactive) in assay [12]; 0.218 (inactive) in assay [13]; -0.0674 (inactive) in [14]; 0.801 (inactive) in assay [16].
On to `C[C@@H]1CC[C@H]2C(=O)O[C@@H](COc3ccc(C(C)(C)C)cc3)CN2[C@H]1c1ccc(Br)cc1`, for which the composite z-score in assay [1] was -0.348; in assay [2], 0.0745; in assay [3], -0.103; in assay [4], 0.085; in assay [5], -0.0477; in assay [6], 0.101. Also, the composite z-score in assay [7] was -0.4; in [9], 0.153; in assay [10], -0.16; in [11] it was 0.76; in assay [15], 0.456; in assay [17], -0.159. Also, the composite z-score in assay [18] is 0.307; in [19], -0.288; in [20], -0.0326. The z-score in [8] was 0.732 (inactive); in [12], 0.267 (inactive); in assay [13], -0.0416 (inactive); in assay [14], -0.264 (inactive); in [16] it was 0.113 (inactive).
`O=C1[C@H]2CCn3c(=O)n(-c4ccccc4)c(=O)n3[C@H]2[C@H](O)[C@@H]2O[C@H]12`: the composite z-score in assay [1] is -0.561; in assay [2] it was -0.0619; in assay [3], -0.0667; in [4], 0.328; in [5] it was 0.164; in [6], 1.63. Moreover, the composite z-score in [7] is -0.125; in assay [9], -0.0545; in assay [10], -0.305; in assay [11], -0.0775; in assay [15], -0.29; in [17], -0.225. Further, the values for the composite z-score in assay [18], in assay [19] and in assay [20] were 0.224, -0.281 and -0.181, respectively. Moreover, the z-score in [8] is -0.217 (inactive); in assay [12], 0.689 (inactive); in assay [13] it was -0.41 (inactive); in assay [14], -0.206 (inactive); in assay [16] it was -0.0475 (inactive).
Consider `COc1ccc(COC(=O)NN=C2C[C@@H](O)[C@@H](O)[C@@H]3[C@@H]4C(=O)N(Cc5ccc6c(c5)OCO6)C(=O)[C@@H]4CC[C@H]23)cc1`, for which the composite z-score was 1.62 in [1]; -0.197 in assay [2]; -0.0269 in assay [3]; -0.0605 in [4]; -0.546 in assay [5]; -0.393 in assay [6]. The composite z-score in assay [7] was -0.282; in [9] it was 0.648; in assay [10] it was 0.0373; in [11], 0.041; in [15] it was 0.259; in [17], 0.475. In addition, the composite z-score in assay [18] is -0.961; in [19], -0.523; in [20], -0.194. Also, the z-score in [8] is 1.02 (inactive); in assay [12], 1.13 (inactive); in [13], 0.713 (inactive); in [14] it was -0.369 (inactive); in assay [16] it was 0.434 (inactive).

(Values after PubChem BioAssay.)
